# Among all 360,000 compounds or so, about 25,000 (6.9%) were called active. About 9% were inconclusive and are not listed. The entries come from a sample that favours actives as a whole. A number with no mark means an inactive call. Calls come from the whole dose curve; as a rule, active = well fitted inhibition curve with a large enough effect; inconclusive = small, poorly fitted or top-dose-only effect; inactive = flat fitted curve, though single readings scatter.
# Target: Luciferin 4-monooxygenase (Photinus pyralis) (UniProt P08659)
# Test: qHTS profiling assay for firefly luciferase inhibitor/activator using purifed enzyme and Km concentrations of substrates (counterscreen for miR-21 project); note: nearly all actives have a fitted effect of over 55% in size;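 for activity change, negative = inhibition: plate controls were vehicle for no effect and reference inhibitor for full effect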
# Conditions: purified FLuc, luminescence inhibition; series mostly up to 57.5 µM; activity change, negative = inhibition: at the top concentration
# How it was run: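 Biochemical qHTS of compounds, final roughly 60 µM downward over six points, against 10 nM purified firefly luciferase using Km concentrations of substrates (10 uM D-luciferin, 10 uM ATP) in Tris acetate pH 7.5 buffer; luminescence output.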
# Potency is the fitted concentration of half-maximal effect.
# Sequence of Luciferin 4-monooxygenase (Photinus pyralis) (P08659 whole entry, looked up): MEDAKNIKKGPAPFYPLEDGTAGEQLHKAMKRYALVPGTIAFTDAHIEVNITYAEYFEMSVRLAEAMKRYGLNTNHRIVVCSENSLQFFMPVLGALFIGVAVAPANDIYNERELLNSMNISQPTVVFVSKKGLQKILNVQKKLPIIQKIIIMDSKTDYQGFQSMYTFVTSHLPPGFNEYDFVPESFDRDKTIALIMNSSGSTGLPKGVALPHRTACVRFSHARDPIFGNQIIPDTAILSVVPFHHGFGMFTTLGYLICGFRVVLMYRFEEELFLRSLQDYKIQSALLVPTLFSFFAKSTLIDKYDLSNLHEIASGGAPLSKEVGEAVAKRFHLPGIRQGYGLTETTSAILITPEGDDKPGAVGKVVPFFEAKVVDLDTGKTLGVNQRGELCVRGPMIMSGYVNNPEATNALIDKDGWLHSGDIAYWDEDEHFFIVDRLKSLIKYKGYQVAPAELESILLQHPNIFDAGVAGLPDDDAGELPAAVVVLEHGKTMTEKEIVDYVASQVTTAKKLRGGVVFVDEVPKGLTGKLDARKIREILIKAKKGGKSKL
Structure (SMILES),"activity change, negative = inhibition",Potency
COC(=O)[C@H](C)NC(=O)Nc1ccc(OC(F)(F)F)cc1,0.295%,
COc1ccccc1CN1CCC(CNC(=O)c2cnn(-c3ccccc3Cl)c2C2CCN(C(=O)OC(C)(C)C)CC2)CC1,-1.99%,
CC1(C(=O)N/N=C/c2cc3c(cc2Br)OCO3)CC1(Br)Br (stereo not drawn),-1.53%,
COc1ccc(-c2csc(Nc3ccc(O)cc3)n2)cc1,,1.35 µM (active)
Cc1ccnc(NC(=O)CCNS(=O)(=O)c2ccc(C)c(C)c2)c1,,4.78 µM (active)
COc1ccc(S(=O)(=O)Nc2ccc3cn[nH]c3c2)cc1[N+](=O)[O-],2.65%,
O=C(Nc1ccccc1N1CCCC1)c1ccc2ccccc2c1,,15.1 µM (active)
CCOC(=O)c1sc(NC(=O)/C=C/c2ccc(C(C)C)cc2)c(C(=O)OCC)c1C,-0.567%,
O=C(CSc1nnc(-c2ccncc2)n1-c1ccc(Cl)cc1)Nc1ccc(C(=O)O)cc1,-4.75%,
CC(=O)NCc1ccc(-c2csc(NC(=O)CCCc3nc4ccccc4c(=O)[nH]3)n2)cc1,-4.62%,
CN1CCc2c(sc3c2c(NCc2ccco2)nc2nnnn23)C1,7.24%,
Cc1cc(C)nc(SCc2nnc(SCC(=O)Nc3ncc(C)s3)n2Cc2ccco2)n1,-1.43%,
COc1ccccc1CNC(=O)CCCn1c(=O)c2ccccc2n(CC(=O)Nc2ccc(C)cc2Cl)c1=O,1.77%,
COc1ccc(CC(=O)N2N=C(C)CC2(O)C(F)(F)F)cc1 (stereo not drawn),0.709%,
CC(=O)Nc1ccc(NC(=O)CCCNC(=O)c2ccc(Cl)cc2)cc1,-0.774%,
COc1ccccc1CNS(=O)(=O)c1cc(Br)cc2c1N(C(C)=O)C(C)C2 (stereo not drawn),-3.66%,
CCN(CC)c1nn2c(=O)c(C(=O)NCCc3ccccc3)cnc2s1,3.21%,
CC(C)c1ccc(NC(=O)COC(=O)c2ccc(CN3CCCC3=O)cc2)cc1,-0.471%,
COc1ccc(-c2cc(C(F)(F)F)nc(SCC(=O)N(C)Cc3ccccc3)n2)cc1OC,-5.79%,
Cc1ccc(Nc2nc(C)cc(C)c2C(N)=O)cc1,-1.84%,
COC(=O)C1=C(C)NC(=S)NC1c1ccc(OCC(=O)N2CC(C)OC(C)C2)c(OC)c1 (stereo not drawn),3.18%,
Nc1nc(SCCOc2ccccc2)n[nH]1,0.694%,
N#Cc1ccc(C2N=C(c3ccccc3)NO2)cc1 (stereo not drawn),,10.7 µM (active)
O=C(NC1CC(=O)N(c2ccc(Cl)cc2)C1)C1CCCC1 (stereo not drawn),-5.39%,
CCc1ccc(NC(=O)COC(=O)c2cccs2)cc1,,6.75 µM (active)
CC(=O)c1ccc(NC(=O)COc2ccccc2-c2nc(-c3ccccc3)no2)cc1,3.11%,

Structure (SMILES),"activity change, negative = inhibition",Potency
Cc1ccsc1/C=C1\SC(N2CCOCC2)=NC1=O,,10.7 µM (active)
Cc1nn(Cc2ccccc2)c(C)c1C(=O)NCCCN1CCCC1=O,-2.49%,
COc1cccc(N(CC(=O)Nc2cccc(N(C)S(C)(=O)=O)c2)S(C)(=O)=O)c1,1.64%,
CCCCc1nn2c(=O)cc(COC(=O)c3cccc(NC(=O)COc4ccccc4)c3)nc2s1,-7.88%,
NC(=O)N/N=C\c1cccs1,4.22%,
COC(=O)c1ccc(NC(=O)C(C)N2C(=O)c3ccccc3C2=O)cc1 (stereo not drawn),-2.02%,
COc1ccc2c(c1OC)C(=O)OC2Nc1nc(-c2ccccc2)cs1 (stereo not drawn),0.505%,
O=C(c1nnc(-c2ccc(Cl)cc2)o1)C1CCCC1,,5.36 µM (active)
Cc1ccc(NC(=O)c2ccc(Oc3ncccn3)cc2)cc1,,15.1 µM (active)
CCCN=C1NC(=O)C(CC(=O)NCCc2ccc(OC)c(OC)c2)S1 (stereo not drawn),3.61%,
CC(C)CC(NS(=O)(=O)c1ccc2c(c1)oc(=O)n2C)C(=O)NCc1ccccc1Cl (stereo not drawn),-5.21%,
CCOC(=O)c1ccc(NC(=O)C2CC(=O)N(c3ccc(C(C)C)cc3)C2)cc1 (stereo not drawn),5.6%,
CC1CCCCN1Cc1c(O)ccc2c(=O)c(-c3cccc(Cl)c3)c(C(F)(F)F)oc12 (stereo not drawn),-3.84%,
O=C(NNC1=NCCC1)c1cccc(S(=O)(=O)N2CCCCC2)c1,-1.3%,
CC(C)Cn1c(-c2ccc(S(=O)(=O)N3CCOCC3)cc2)csc1=Nc1cc(Cl)ccc1Cl,2.36%,
O=C(NCc1ccccc1)c1cc(-c2cccc(Cl)c2)on1,2.29%,
O=C1C2N=NN(CC(=O)N3N=C(c4cccc5ccccc45)CC3c3ccccc3)C2C(=O)N1c1ccccc1 (stereo not drawn),5.45%,
CC1=C(C(=O)Nc2ccccc2)C(c2cccs2)C(C#N)=C(SCC#N)N1 (stereo not drawn),3.23%,
Cc1ccsc1/C=N/n1c(=S)[nH]nc(C)c1=O,3.07%,
CCCCCc1ccc(-c2ccc(OCC)cc2)nc1,,10.7 µM (active)
CCn1c(SCC(=O)N/N=C/c2ccncc2)nc2ccccc21,-2.42%,
CCOC(=O)c1ccc(-c2ccc(C(=O)Nc3cccnc3)o2)cc1,,15.1 µM (active)
COc1ccc(C)cc1N(CC(=O)N1CCC(C)CC1)S(=O)(=O)c1ccc(C)cc1,-7.97%,
CCOC(=O)c1c(NC(=O)CCl)sc(C(=O)N(CC)CC)c1C,4.64%,
CCc1ccc(NC(=O)Cn2c(=O)n(CCC(=O)NCc3ccc4c(c3)OCO4)c(=O)c3ccccc32)cc1,-0.038%,
Cc1ccc(/C=C(\C#N)C(=O)Nc2cc(C)ccc2C)cc1,-2.09%,

Structure (SMILES),"activity change, negative = inhibition",Potency
COc1ccc(-c2nc(CN3CCC(C(=O)NCc4ccccc4)CC3)c(C)o2)cc1OC,-0.814%,
O=C(NCCS(=O)(=O)NCc1ccc(F)cc1)c1ccccc1,4.95%,
COc1ccc(/C=C2\N=C3CCCN3C2=O)cc1,,15.1 µM (active)
C/C(=C\C(=O)c1ccc(Br)cc1)N1CCCCC1,,15.1 µM (active)
CCc1ccc(N2C(=O)CN(S(=O)(=O)CC)CC2(C)C(=O)NC2CCCCC2)cc1 (stereo not drawn),-6.49%,
O=C1c2ccccc2C(=O)N1Cc1cc(-c2ccccc2Cl)no1,-14%,
O=C(NC(=O)c1ccccc1N1CCCCC1)Nc1ccc(Br)cc1,-6.23%,
COc1ccc(NC(=S)N2CCc3cc(OC)c(OC)cc3C2)cc1,-3.32%,
CCn1c(SCC(=O)Nc2nccs2)nnc1-c1ccncc1,-0.256%,
Cc1ccc(NC(=O)Cn2cnc3nc4c(cc3c2=O)CCCC4)cc1Cl,2.34%,
O=C(Nc1ccccc1Br)c1cc(CN2CCCC2)on1,-18.8%,
Cc1ccnc(-n2sc3ccccc3c2=O)n1,,9.53 µM (active)
O=C(CSc1nnc(SCc2ccc(F)cc2)s1)Nc1ccc(C(=O)O)cc1,,5.36 µM (active)
CCn1c(SCC(=O)Nc2nc3ccc(OC)cc3s2)nnc1-c1ccoc1C,,10.7 µM (active)
COc1ccc(N2C(=O)CS(=O)(=O)C23C(=O)N(Cc2ccc(C)cc2)c2ccccc23)cc1Cl (stereo not drawn),5.02%,
CCn1c(=O)c2cc(C(=O)NCCc3ccc(Cl)cc3)sc2c2ccccc21,-6.83%,
COc1ccc(C2COC(=O)C2=N)c(NC(=O)c2ccccc2)c1 (stereo not drawn),4.01%,
CSc1nn(Cc2cccc(C)c2)c(N)c1S(=O)(=O)c1ccccc1,4.36%,
Cc1ccccc1NC(=O)Cn1c(=O)n(CC2CCC(C(=O)NCCc3ccccc3)CC2)c(=O)c2ccccc21 (stereo not drawn),-0.569%,
COc1ccc([C@H]2CC(=O)C=C(c3ccc(CO)cc3)C2)cc1,-1.03%,
Cc1cc(C(C)(C)C)n2nc(C)c(-c3ccccc3)c2n1,-0.621%,
COc1ccc(S(=O)(=O)NCc2cccn2Cc2cccc(C)c2)cc1Cl,-8.6%,
Cc1cccc2c(=O)n3c(nc12)CCCCC3,-10.5%,
COCCNC(=O)c1ccc2c(c1)N=C(C)c1cc(C)ccc1S2,-5.31%,
CCOC(=O)Cn1c(=O)n(C2CCCCC2)c2nc(-c3cccc(OC)c3)nc(C(N)=O)c21,1.49%,
O=C(CSCc1ccc(Cl)cc1)N1CCN(Cc2ccc3c(c2)OCO3)CC1,1.28%,

Structure (SMILES),"activity change, negative = inhibition",Potency
CCCCn1c(=O)c2oc3ccccc3c2n(CC(=O)Nc2ccccc2OC)c1=O,-0.61%,
COCc1nnc(NC(=O)CS(=O)(=O)Cc2ccccc2)s1,0.467%,
CC(=O)NCCc1nc2cc(NC(=O)c3ccccc3)ccc2n1C,,16.9 µM (active)
COc1ccc(C2=Nc3cc(C)ccc3OC2)cc1,,0.379 µM (active)
O=C(Cc1ccccc1)NCC1OCCc2ccccc21 (stereo not drawn),5.57%,
COc1cccc(NC(=O)CN(C)CC(=O)Nc2ccc3c(c2)CCC3)c1,-8.65%,
COc1ccc(-c2nn3c(-c4ccc(OC)cc4)nnc3c3ccccc23)cc1,1.34%,
Cc1ccc(S(=O)(=O)Nc2nc3ccccc3nc2N2CCc3ccccc3C2)cc1,-14.3%,
O=C(Nc1ccccc1C(=O)Nc1ccncc1)c1ccc([N+](=O)[O-])cc1,,19 µM (active)
COc1ccc(/C=C/c2nc(C#N)c(NCc3ccc(F)cc3)o2)cc1OC,-8.93%,
COc1ccc2c(c1)C(NS(=O)(=O)OCC(Cl)(Cl)Cl)CCC2 (stereo not drawn),-1.13%,
O=C(NCc1ccccc1CN1CCCC1)c1cccc(S(=O)(=O)Nc2ccc(F)cc2)c1,-1.42%,
Cc1ccnc(N2CCCC(C(=O)Nc3cc(F)ccc3C)C2)n1 (stereo not drawn),5.94%,
O=C(NCCCNC(=O)c1ccccc1Cl)c1cnccn1,0.753%,
O=C(COC(=O)/C=C/c1ccc2c(c1)OCO2)NC1CCS(=O)(=O)C1 (stereo not drawn),4.04%,
C/C(=N\NC(=O)CCn1nc(C)cc1C)C(C)(C)C,-0.213%,
Nc1ccc(C(=O)NCc2ccccc2)cc1,-5.23%,
O=C(Nc1cc(C(F)(F)F)ccc1Cl)c1nc2ccccc2nc1N1CCCCC1,0.203%,
Cc1cc(=O)[nH]c(Nc2cccc(Br)c2)n1,-3.47%,
CCc1ccc2c(c1)cc(CN(C(=S)Nc1ccccc1Cl)C1CC1)c1nnnn12,3.26%,
Cc1ccc(CCNC(=O)C2CCN(c3nnc(-n4cccc4CNc4ccc(C)cc4)s3)CC2)cc1,-8.47%,
COc1ccc(Cn2c(C(=O)O)c(CNCCc3cccs3)c3ccc(OC)cc32)cc1,-1.08%,
Cc1ccc(C(=O)NCCc2nnc(SCC(=O)Nc3cccc(C(=O)O)c3)n2C)cc1,,10.7 µM (active)
Cc1ccc(NC(=O)Nc2sc3nc4n(c(=O)c3c2C)CCC(C)CC4)c(Cl)c1 (stereo not drawn),2.26%,
O=C(Nc1cccc(Cl)c1)c1csnn1,-14.4%,
